# Test results as given in PubChem BioAssay.
# Experiment: small-molecule microarray binders of probe aDKK1, primary screen, biochemical, biotinylated probe, 635/667 nm fluorescence (AID 1099);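 also: score merges 667nm spot fluorescence with signal to noise across triplicate slides; reference of the scale not given here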
# Details: higher = more signal
row,Structure (SMILES),composite z-score
1,COc1ccc(CCNC(=O)[C@@H]2c3ccccc3C(=O)N(C(C)C)[C@H]2c2ccc(CO)cc2)cc1,0.316
2,O=C1O[C@@H](c2ccccc2)[C@@H](c2ccccc2)N2[C@@H](c3ccc(OCCO)cc3)[C@]3(C(=O)Nc4ccc(C#CC5=CCCCC5)cc43)[C@@H](C(=O)Nc3nc4ccccc4s3)[C@H]12,-0.127
3,C=C(COC)C(=O)CC[C@@H](OC(=O)c1ccccc1-c1ccccc1C(=O)O)c1ccccc1OCCO,-0.0934
4,CCOC(=O)C[C@H]1[C@H](OC(=O)Cc2ccc3c(c2)OCO3)[C@@H](NC(=O)CC(C)C)c2cc(OCCCO)ccc2N1C(=O)c1ccc2ccccc2n1,0.0956
5,COC(=O)Cn1c(C(=O)N(C)C)cc2c1C[C@H]1CN(C(=O)c3ccccc3)[C@@](Cc3ccccc3)(C(=O)OC)[C@@H]21,0.605
6,C[C@@]1([C@@H](NS(=O)(=O)c2cccc3cccnc23)c2ccc(-c3ccccc3)cc2)C[C@H]1C1CCCCC1,0.778
7,COCCOC(=O)N1C(=O)[C@@]2(c3cc(C#CCC(C(=O)OC)C(=O)OC)ccc31)[C@H](C(N)=O)[C@H]1C(=O)O[C@H](c3ccccc3)[C@H](c3ccccc3)N1[C@@H]2c1ccccc1OCCO,-0.202
8,CN1C(=O)C2CC=C(C3=CCO[C@@H]3[C@H]3CCCN3S(=O)(=O)c3ccccc3[N+](=O)[O-])CC2C1=O (some centres undefined),-0.22
9,COc1cccc(C)c1NC(=O)O[C@H]1[C@H](OC(=O)Nc2ccccc2)[C@@H](OC(=O)Nc2ccccc2)[C@@H](OC)O[C@@H]1CO,0.266
10,COCCCNC(=O)[C@@]1(c2ccc([N+](=O)[O-])cc2)CC(=O)N(C2CCCCC2)[C@@H]1c1ccc(CO)cc1I,0.0269
11,CO[C@H]1O[C@H](CO)[C@@H](OC(=O)Nc2cccc(F)c2)[C@H](OC(=O)c2cc3ccccc3[nH]2)[C@H]1OC(=O)c1cc2ccccc2[nH]1,-0.448
12,C=C(COC)/C(=C/C[C@@H](OC(C)=O)c1cccc(OCCO)c1)c1cnc2ccccc2c1,0.15
13,CCCC[C@@H](O)C1=C(C)Cn2c(=O)n(-c3ccccc3)c(=O)n2[C@H]1CO,-0.526
14,CCCCC(=C=CC[C@@H](O)c1ccccc1OCCO)C[C@@H](O)c1ccccn1,-0.124

# Experiment: small-molecule microarray binders of probe aCHRDL2, primary screen, biochemical, biotinylated probe, 635/667 nm fluorescence (AID 1100)
# Details: higher = more signal
row,Structure (SMILES),composite z-score
1,C=CCNC(=O)[C@H]1[C@@H]2C(=O)O[C@@H](c3ccccc3)[C@@H](c3ccccc3)N2[C@@H](c2ccc(O)cc2)[C@]12C(=O)N(C(=O)OCCOC)c1ccc(C#Cc3ccc(OC)cc3)cc12,0.478
2,O=C1OC[C@@H](c2ccccc2)n2cc(/C=C/c3ccccc3)cc21,0.0504
3,COc1c(C)cc(-c2nc(-c3ccccc3)c3c(c2C)CO[Si]3(C(C)C)C(C)C)cc1C,0.0757
4,C=C(CCCC)/C(=C/C[C@@H](OC(C)=O)c1cccc(OCCO)c1)c1cc(C(=O)OC)ccc1OC,0.0282
5,CC1CC/C=C\[C@H]2OC34C=CCN(C(C)C)C(=O)[C@H]3N(C(C)CO)C(=O)[C@@H]4C2C(=O)O1 (some centres undefined),-0.335
6,CCCCC(=C=CC[C@@H](O)c1ccc(OCCO)cc1)CCO,-0.305
7,COc1ccc(C(=O)Nc2ccc(CN3C(=O)[C@]4(O[C@H](CC(=O)N(CCO)Cc5ccccc5)[C@@H]([Si](C)(C)c5ccc(OC)cc5)[C@@H]4C)c4ccccc43)cc2)cc1,-0.338
8,COC(=O)[C@@]1(Cc2ccc(F)cc2)[C@H]2c3cc(C(=O)N(C)C)n(Cc4ccc(C(F)(F)F)nc4)c3C[C@H]2CN1C(=O)c1ccccc1,-0.252
9,O=C(NCCN1CCOCC1)[C@@H]1c2ccccc2C(=O)N(CC23CC4CC(CC(C4)C2)C3)[C@H]1c1ccc(CO)cc1,0.789
10,CO[C@H]1O[C@H](CO)[C@@H](OC(=O)Nc2cccc(F)c2)[C@H](OC(=O)Nc2ccc3c(c2)OCO3)[C@@H]1OC(=O)Nc1ccc2c(c1)OCO2,0.558
11,CN(C)CCCCCCNC(=O)[C@@H]1C[C@@H]2C(=O)N[C@@H](CCCC[N+](C)(C)C)C(=O)N2[C@@H]1c1cccc(OCCO)c1,0.474
12,CN(C)C(=O)[C@]1(CCS(=O)(=O)c2ccccc2)N=C(c2ccc(OCCCO)cc2)O[C@@H]1c1ccccc1CN=[N+]=[N-],0.32
13,CN1C(=O)C2C=CC(C(O)c3ccc([N+](=O)[O-])cc3)N(Nc3ccccc3)C2C1=O (centres undefined),0.998
14,CCOC(=O)C[C@H]1[C@H](OC(=O)c2ccccc2-c2ccccc2)[C@@H](NC(=O)CC(C)C)c2cc(OCCCO)ccc2N1C(=O)c1ccccc1,-0.56
15,O=C1C2C=CC(C(O)C3CC=CCC3)N(Nc3ccc([N+](=O)[O-])cc3)C2C(=O)N1c1ccccc1 (centres undefined),1.03
16,COc1cccc(C)c1NC(=O)O[C@H]1[C@H](OC(=O)Nc2ccc3c(c2)OCO3)[C@H](OC(=O)Nc2ccc3c(c2)OCO3)[C@@H](OC)O[C@@H]1CO,0.306
17,CC(C)(C)OC(=O)CC[C@]1(C(N)=O)N=C(c2ccc(OCCCO)cc2)O[C@H]1c1ccccc1N=[N+]=[N-],0.975
18,C=CCN1C(=O)[C@]2(O[C@H](CCO)[C@@H]([Si](C)(C)c3ccc(OC)cc3)[C@@H]2C)c2cc(N3C(=O)c4ccccc4Oc4ccccc43)ccc21,0.117

row,Structure (SMILES),composite z-score
1,C=C(/C=C\CNS(=O)(=O)c1ccc(C)cc1)[C@H](O)[C@H]1CCCN1S(=O)(=O)c1ccccc1[N+](=O)[O-],-0.55
2,COC(=O)[C@@]1(Cc2ccc(F)cc2)[C@H]2c3cc(C(=O)N4CCCC4)n(C[C@H](O)CO)c3C[C@H]2CN1C(=O)c1ccccc1,0.609
3,O=C1O[C@H](c2ccccc2)[C@H](c2ccccc2)N2[C@H]1[C@@H](C(=O)O)[C@]1(C(=O)Nc3ccccc31)[C@H]2c1ccc(OCCO)cc1,-0.0097
4,COc1ccc(CCNC(=O)[C@@H]2c3ccccc3C(=O)N(C(C)C)[C@H]2c2ccc(CO)cc2)cc1,0.684
5,O=C1O[C@@H](c2ccccc2)[C@@H](c2ccccc2)N2[C@@H](c3ccc(OCCO)cc3)[C@]3(C(=O)Nc4ccc(C#CC5=CCCCC5)cc43)[C@@H](C(=O)Nc3nc4ccccc4s3)[C@H]12,-1.13
6,C=C(COC)C(=O)CC[C@@H](OC(=O)c1ccccc1-c1ccccc1C(=O)O)c1ccccc1OCCO,0.0182
7,CCOC(=O)C[C@H]1[C@H](OC(=O)Cc2ccc3c(c2)OCO3)[C@@H](NC(=O)CC(C)C)c2cc(OCCCO)ccc2N1C(=O)c1ccc2ccccc2n1,-0.252
8,COC(=O)Cn1c(C(=O)N(C)C)cc2c1C[C@H]1CN(C(=O)c3ccccc3)[C@@](Cc3ccccc3)(C(=O)OC)[C@@H]21,0.686
9,C[C@@]1([C@@H](NS(=O)(=O)c2cccc3cccnc23)c2ccc(-c3ccccc3)cc2)C[C@H]1C1CCCCC1,1.19
10,COCCOC(=O)N1C(=O)[C@@]2(c3cc(C#CCC(C(=O)OC)C(=O)OC)ccc31)[C@H](C(N)=O)[C@H]1C(=O)O[C@H](c3ccccc3)[C@H](c3ccccc3)N1[C@@H]2c1ccccc1OCCO,-0.129
11,CN1C(=O)C2CC=C(C3=CCO[C@@H]3[C@H]3CCCN3S(=O)(=O)c3ccccc3[N+](=O)[O-])CC2C1=O (some centres undefined),-0.193
12,COc1cccc(C)c1NC(=O)O[C@H]1[C@H](OC(=O)Nc2ccccc2)[C@@H](OC(=O)Nc2ccccc2)[C@@H](OC)O[C@@H]1CO,0.553
13,COCCCNC(=O)[C@@]1(c2ccc([N+](=O)[O-])cc2)CC(=O)N(C2CCCCC2)[C@@H]1c1ccc(CO)cc1I,0.64
14,CO[C@H]1O[C@H](CO)[C@@H](OC(=O)Nc2cccc(F)c2)[C@H](OC(=O)c2cc3ccccc3[nH]2)[C@H]1OC(=O)c1cc2ccccc2[nH]1,-0.154
15,C=C(COC)/C(=C/C[C@@H](OC(C)=O)c1cccc(OCCO)c1)c1cnc2ccccc2c1,0.322
16,CCCC[C@@H](O)C1=C(C)Cn2c(=O)n(-c3ccccc3)c(=O)n2[C@H]1CO,-0.487
17,CCCCC(=C=CC[C@@H](O)c1ccccc1OCCO)C[C@@H](O)c1ccccn1,-0.167
